“And” between values parts separate entries of the source, which are not always exact repeats. Identical values can stand only once. Values without a mark were called inactive.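 Rule for the calls: active = AUC reduced over 20% with Padj below 0.05 in at least 2 of 3 replicates; inactive = otherwise.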
Experiments:
Experiment in all cases: growth AUC relative to DMSO control (median of replicates) (fraction); higher = more growth (less inhibition), active = hit call of the paper
Conditions in all cases: 20 µM; 24 h
Akkermansia muciniphila = system: Akkermansia muciniphila
Procedure, shortened: (§1)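 Each value is the median of three biological replicates, grown on separate days, of a gut bacterial monoculture incubated anaerobically at 37 °C in mGAM with 20 µM compound (1% DMSO). Cultures started at OD600 0.05 and were read at OD600 hourly for 24 h, with the minimum OD set to 0. Area under the growth curve was normalised to the plate median of solvent-only wells, or to row and column medians on the industrial chemical plate.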

Bacteroides caccae = system: Bacteroides caccae
Procedure, shortened: as §1

Bacteroides clarus = system: Bacteroides clarus
Procedure, shortened: as §1

Bacteroides dorei = system: Bacteroides dorei
Procedure, shortened: as §1

Bacteroides stercoris = system: Bacteroides stercoris
Procedure, shortened: as §1

[1] = system: Bacteroides thetaiotaomicron
Procedure, shortened: as §1

Bacteroides uniformis = system: Bacteroides uniformis
Procedure, shortened: as §1

[2] = system: Bifidobacterium longum subsp. longum
Procedure, shortened: as §1

Clostridium difficile = system: Clostridium difficile
Procedure, shortened: as §1

Collinsella aerofaciens = system: Collinsella aerofaciens
Procedure, shortened: as §1

SMILES	growth AUC (Akkermansia muciniphila)	growth AUC (Bacteroides caccae)	growth AUC (Bacteroides clarus)	growth AUC (Bacteroides dorei)	growth AUC (Bacteroides stercoris)	growth AUC [1]	growth AUC (Bacteroides uniformis)	growth AUC [2]	growth AUC (Clostridium difficile)	growth AUC (Collinsella aerofaciens)
O=C1CCc2cccc3c2N1CC3	1.04	0.874	0.964	0.974	1.14	0.883	0.98	1.03	1.03	0.954
CCOP(=O)(NC(C)C)Oc1ccc(S(C)=O)c(C)c1 (stereo not given)	1.01	0.999	1.04	1.04	1.02	0.997	1.02	1.06	1.08	1
CCC(C)c1cc([N+](=O)[O-])cc([N+](=O)[O-])c1O (stereo not given)	1.07	0.967	0.879	0.902	0.865	0.876	0.889	0.981	0.951	0.956
COP(=S)(OC)Oc1ccc(S(C)(=O)=O)c(C)c1	0.98	0.994	1	0.974	1.04	0.994	0.964	0.831	0.985	1.01
O=C(O)C(F)(F)C(F)(F)C(F)(F)C(F)(F)C(F)(F)C(F)(F)C(F)(F)C(F)(F)F	1.01	1	1.02	1.03	1.08	1.07	1.02	1.03	0.997	0.997
Cc1ccc(NC(=O)N(C)C)cc1Cl	0.946	1.04	0.989	1.01	0.954	1	0.976	0.827	1.01	0.989
CC(C)(C)c1cc([N+](=O)[O-])cc([N+](=O)[O-])c1O	0.623	0.973	0.742 (active)	0.931	1.03	0.837	0.876	0.964	0.885	0.96
CNC(=O)c1cc(C#N)cc(C)c1NC(=O)c1cc(Br)nn1-c1ncccc1Cl	0.947	1.04	0.977	1.01	0.933	0.982	0.995	0.999	1	0.981
COP(=S)(NC(C)C)Oc1ccc(C)cc1[N+](=O)[O-] (stereo not given)	0.926	0.974	0.977	0.982	1.09	0.964	0.956	1.04	1.08	1.05
COC(C)(C)CCCC(C)C/C=C/C(C)=C/C(=O)OC(C)C (stereo not given)	0.867	1	0.989	0.996	1.03	0.981	0.963	0.987	1.02	1.04
COP(=S)(OC)Oc1ccc([N+](=O)[O-])c(C)c1	0.998	0.992	0.968	0.984	0.969	0.99	0.97	1.04	0.988	0.952
Nc1cc(Cl)cc(C(=O)O)c1Cl	1.03	0.975	1.02	1.04	1.06	1	0.958	1.04	1.01	1.06
COC(=O)/C=C(/C)OP(=O)(OC)OC	1.05 and 1.08	0.952 and 0.906	1.02 and 1.08	0.879 and 1.01	0.938 and 1.2	0.992 and 0.984	0.981 and 0.997	1 and 1.06	0.956 and 1.01	0.959 and 0.989
Cc1cc(Cl)ccc1OC(C)C(=O)O (stereo not given)	0.902	1.02	0.996	1	1.01	1.01	1	0.88	1.03	1.01
Cc1ccc(N=CN(C)C=Nc2ccc(C)cc2C)c(C)c1	1.13	1.01	1.06	0.983	1.05	1.01	1.02	1.03	1.04	1.01
Nc1ccncc1	0.943	0.997	0.997	1.04	1.02	0.981	0.987	0.911	1	1
CCN(CC)C(=O)/C(Cl)=C(/C)OP(=O)(OC)OC	1.19	1	0.975	0.921	0.977	0.958	0.979	1.02	0.94	0.967
CS/C(C)=N/OC(=O)N(C)SN(C)C(=O)O/N=C(\C)SC	0.98	1.02	0.943	1.05	1.09	1.03	1.02	1.04	1.01	0.932
CCOP(=O)(OCC)OP(=O)(OCC)OCC	1.07	0.988	1	0.956	0.932	1.03	0.992	1.02	1.03	0.966

SMILES	growth AUC (Akkermansia muciniphila)	growth AUC (Bacteroides caccae)	growth AUC (Bacteroides clarus)	growth AUC (Bacteroides dorei)	growth AUC (Bacteroides stercoris)	growth AUC [1]	growth AUC (Bacteroides uniformis)	growth AUC [2]	growth AUC (Clostridium difficile)	growth AUC (Collinsella aerofaciens)
Cc1ccn2nc(S(=O)(=O)Nc3c(F)cccc3F)nc2n1	1.04	0.968	0.986	0.957	0.955	0.985	1.06	1.03	1.03	0.945
CCC(C)(CC)c1cc(NC(=O)c2c(OC)cccc2OC)on1	1.05	1.01	0.949	1.03	1.04	0.959	0.965	1.04	1	0.959
COc1ccc(/C(=C/C(=O)N2CCOCC2)c2ccc(F)cc2)cc1OC	0.998	1.05	0.959	0.953	0.921	0.997	0.984	0.958	1	0.952
N#CN=C1SCCN1Cc1ccc(Cl)nc1	0.871	1	1	0.967	1.22	0.999	0.991	1.04	1.02	0.98
COCc1cnc(C2=NC(C)(C(C)C)C(=O)N2)c(C(=O)O)c1 (stereo not given)	1.12	0.971	1.03	0.918	1	0.999	1.01	1.22	0.973	0.998
CCSC(C)CC1CC(=O)C(/C(CC)=N/OC/C=C/Cl)=C(O)C1 (mixture of isomers)	1.13	1.05	1.03	1.01	1.11	1.01	1.02	1.01	1.04	1.04
CC(C)C(C(=O)OC(C#N)c1cccc(Oc2ccccc2)c1)c1ccc(OC(F)F)cc1 (stereo not given)	0.959	0.981	0.956	1.02	1.08	0.987	1.01	0.965	1.01	1.01
Cc1nnc(-c2ccccc2)c(=O)n1N	0.94	1.05	1	1	0.945	1.02	0.986	1.04	1	0.983
CCOP(=S)(OCC)Oc1ccc(Cl)cc1Cl	0.962	1.03	0.963	1.02	1.04	0.979	0.987	1.04	1.02	1.04
CNC(=O)Oc1cccc(N=CN(C)C)c1.Cl	1.18	1.03	1.03	1.02	1.12	1.02	0.993	1.06	1.02	1.04
Cc1cccc(C)c1N(Cn1cccn1)C(=O)CCl	1.02	0.829	0.997	0.974	1.01	0.987	0.969	1.07	1.01	0.952
CCCN(CCC)c1c([N+](=O)[O-])cc(S(C)(=O)=O)cc1[N+](=O)[O-]	0.897	0.942	0.963	0.937	0.856	0.987	0.954	0.948	0.965	0.914
OC(Cc1ccccc1Cl)(Cn1[nH]cnc1=S)C1(Cl)CC1 (stereo not given)	1.02	0.971	0.856	0.91	1.04	0.821	0.805	0.842	0.985	1.04
CC(C)OC(=O)Nc1ccccc1	0.984	1.02	1.02	1.07	1.12	1.01	0.98	0.988	1.05	1.02
CCOP(=S)(OCC)Oc1cc(Cl)c(Br)cc1Cl	0.917	0.936	0.94	1.02	0.953	0.979	0.966	0.954	0.977	0.98
CC(C)(C)C(O)C(Cc1ccc(Cl)cc1Cl)n1cncn1 (mixture of isomers)	1.11	0.923	0.969	0.889	0.868	0.921	0.932	1.04	1.01	0.936
N#Cc1c(Cl)cccc1Cl	0.866	1.03	0.979	1.04	0.989	1	0.922	0.898	1.01	1.02
CCOP(=S)(OCC)SCS(=O)C(C)(C)C (stereo not given)	0.905	0.997	1.02	0.944	1.08	1.02	0.989	1.02	1	0.987
CCc1cccc(C)c1N(C(=O)CCl)C(C)COC (stereo not given)	1.03	0.884	1.01	0.995	1.26	1	0.935	1.07	0.979	1.02

SMILES	growth AUC (Akkermansia muciniphila)	growth AUC (Bacteroides caccae)	growth AUC (Bacteroides clarus)	growth AUC (Bacteroides dorei)	growth AUC (Bacteroides stercoris)	growth AUC [1]	growth AUC (Bacteroides uniformis)	growth AUC [2]	growth AUC (Clostridium difficile)	growth AUC (Collinsella aerofaciens)
Clc1ccc(Cl)c(Cl)c1	1.04	0.88	1.04	1.01	1.24	1.02	0.953	0.957	0.941	0.969
ClC1=C(Cl)C2(Cl)C3C4C=CC(C4)C3C1(Cl)C2(Cl)Cl (stereo not given)	1.11	1.02	0.987	1.01	1.02	1.03	1.01	0.998	1.02	1.01
[CH3][Hg][Cl]	0.749	0.912	0.837	0.96	0.903	0.679 (active)	0.77 (active)	0.868	0.902	1.01
CON(C)C(=O)Nc1ccc(Cl)cc1	0.997	1.02	0.983	1.03	0.97	1.03	0.999	1.12	1	1.02
Oc1ccc(C(c2ccc(O)cc2)(C(F)(F)F)C(F)(F)F)cc1	1.03	0.63 (active)	0.464 (active)	0.154 (active)	0.0109 (active)	0.679 (active)	0.686 (active)	0.924	0.966	0.894
CCOP(=S)(OCC)Oc1cc(C)nc(C(C)C)n1	1.04	1.02	1	1.03	0.972	1.01	1.02	0.972	1.02	0.986
CCCCCCCCn1sccc1=O	1.04	0.924	0.442 (active)	0.912	0.995	0.689 (active)	0.731	0.571 (active)	0.848	0.776 (active)
Cc1ccc2nc3sc(=O)sc3nc2c1	1.04	0.982	1.01	0.985	0.879	1	1.04	1.07	1.02	0.982
CCOP(=S)(OCC)SCCS(=O)CC (stereo not given)	1.04	1.02	0.979	0.985	1.02	1.02	1.05	1	0.967	1
O=S(=O)(c1ccccc1)c1ccccc1	0.901	0.966	1.01	0.993	1.03	0.997	0.982	1.01	1.02	0.964
CCC(C)c1ccccc1OC(=O)NC (stereo not given)	0.869	1.03	0.975	1.01	0.961	0.981	0.978	0.976	1	0.986
Clc1ccc(C2(Cn3cncn3)OCCO2)c(Cl)c1	1.03	0.932	0.984	0.934	0.815	0.916	0.985	1.01	0.956	0.913
COP(=O)(OC)SCn1c(=O)oc2cc(Cl)cnc21	0.883	1.02	0.983	1.02	1.01	1.01	1.03	1.01	1	1.03
CNC(=O)N(C)c1nnc(C(C)(C)C)s1	0.742	1.02	0.97	1.05	1	0.993	1.01	0.925	1	1.04
CCOC(=O)Nc1cccc(OC(=O)Nc2ccccc2)c1	0.899	1.06	0.961	1	0.889	0.998	0.95	0.944	0.986	0.977
CNC(=O)Oc1cc(C)c(S(C)(=O)=O)c(C)c1	0.967	1.02	0.963	0.995	0.995	0.97	0.97	0.985	0.998	1.01
Cc1cc(Cl)ccc1O[C@H](C)C(=O)O	1.04	0.841	1	0.982	1.15	0.991	0.958	1.01	0.972	0.968
CCOc1cc(OP(=S)(OC)OC)nc(CC)n1	0.924	1.03	1	1.01	1.13	0.994	0.996	1.01	0.997	1.03
CCNc1nc(NC(C)C)nc(SC)n1	0.916	0.959	0.997	0.976	1.19	0.985	1	0.988	0.999	0.983

Source: the supplement of paper PMC12669032
